These results are taken from PubChem BioAssay (Tox21).

Where “and” joins values, the source holds several entries; their conditions need not be identical. Equal values may be shown once. Results filed as inconclusive are left out. Where a call stands in place of a potency, no number is given. More than one record can exist for a structure, and the calls need not agree. Calls of active or inactive are those of the source. Calls come from the whole dose curve; as a rule, active = well fitted activation curve with a large enough effect in the repeat runs; inconclusive = weak or mixed curves; inactive = flat fitted curve, though single readings scatter.
Potency is the fitted concentration of half-maximal effect.

A short description of this test: A CellTox Green Cytotoxicity Assay to monitor cytotoxicity in HepG2 cells - 16 hour (AID 1224876). Note: nearly all actives have a fitted effect of over 45% in size. As to conditions: CellTox Green fluorescence; series mostly up to 76.8 µM. An excerpt:
National Center for Advancing Translational Sciences [NCATS]
NIH Chemical Genomics Center [NCGC]
U.S. Environmental Protection Agency [EPA]
National Institutes of Environmental Health Sciences [NIEHS]
National Toxicology Program [NTP]
Cell-based models are critical for drug discovery. Determining the natural cytotoxic effects resulting from test compounds is an essential research activity. A CellTox Green Cytotoxicity Assay to monitor cytotoxicity in real time of continues cell culture during 40 hours of the compound treatment was used to screen Tox21 10K library compounds in HepG2 cells. CellTox Green Cytotoxicity Assay is a nonlytic, homogeneous, biofluorescent method to measure cytotoxicity in cell culture after experimental manipulation. The assay system uses a proprietary asymmetric cyanine dye that is excluded from viable cells but preferentially stains the dead cell's DNA. […] Viable cells produce no appreciable increases in fluorescence. Therefore, the fluorescence signal produced by the binding interaction with dead cell DNA is proportional to cytotoxicity.
The mixture of HepG2 cell suspension and reagents were dispensed at 600cells/6 ul/well in 1536-well tissue culture treated black solid bottom plates using a Multidrop dispenser. After the assay plates were incubated at a 37 C/5% CO2 incubator for 5 hours, 23 nL of compounds dissolved in DMSO, positive and negative controls was transferred to the assay plate by a pintool work station. The plates were incubated at 37 C for 40 hours. The fluorescence intensity were measured at 0h, 8h, 16h, 24h, 32h and 40h time points using ViewLux plate reader during compound treatment.
For `COc1c2occc2cc2ccc(=O)oc12`, the Potency entry was “inactive”.

For the compound `C/C=C/c1ccc(OC)cc1`, the Potency result was “inactive”.

In the case of `NC(=O)NC1NC(=O)NC1=O` (stereo not given), the Potency entry was “inactive”.

Turning to `NC(N)=O`, the Potency result is “inactive”.

For `CC(=O)OCC(COC(C)=O)OC(C)=O`, the Potency result is “inactive”.

On to `O=C(O)CS`, for which the Potency entry was “inactive”.

On to `O=C(O)c1cc(N=Nc2ccc(S(=O)(=O)Nc3ccccn3)cc2)ccc1O`, for which the Potency result is “inactive”.

For the compound `Cn1c(=O)c2[nH]cnc2n(C)c1=O`, the Potency result is “inactive”.

As to `CC(O)CN(CCN(CC(C)O)CC(C)O)CC(C)O` (stereo not given), the Potency result was “inactive”.

As to `Cc1noc(NS(=O)(=O)c2ccc(N)cc2)c1C`, the Potency entry was “inactive”.

On to `CCCCC1C(=O)N(c2ccccc2)N(c2ccccc2)C1=O`, for which the Potency result is “inactive”.

Consider `CC(=O)Nc1nnc(S(N)(=O)=O)s1`, for which the Potency result was “inactive”.

`O=c1cc[nH]c(=S)[nH]1`: the Potency result is “inactive”.

Regarding `O=C(C1CCCCC1)N1CC(=O)N2CCc3ccccc3C2C1` (stereo not given), the Potency entry was “inactive”.

In the case of `O=S(=O)(O)NC1CCCCC1`, the Potency result was “inactive”.

Turning to `Cc1ccccc1C(OCCN(C)C)c1ccccc1` (stereo not given), the Potency entry is “inactive”.

On to `OCCc1ccccc1`, for which the Potency result was “inactive”.

`CCC1(c2ccccc2)C(=O)NCNC1=O`: the Potency entry is “inactive”.

For `CCCNC(=O)NS(=O)(=O)c1ccc(Cl)cc1`, the Potency entry is “inactive”.

As to `Nc1ccc(S(=O)(=O)c2ccc(N)cc2)cc1`, the Potency entry was “inactive”.

Turning to `COc1ccc2[nH]cc(CCNC(C)=O)c2c1`, the Potency result was “inactive”.

On to `CCOc1ccc(NC(=O)CC(C)O)cc1` (stereo not given), for which the Potency entry is “inactive”.

With `C[C@]12C=CC(=O)C=C1CC[C@@H]1[C@@H]2[C@@H](O)C[C@@]2(C)[C@H]1CC[C@]2(O)C(=O)CO`, the Potency entry was “inactive”.

For `O=c1ccc2ccccc2o1`, the Potency result is “inactive”.

`CC(C)(Oc1ccc(C2CC2(Cl)Cl)cc1)C(=O)O` (stereo not given): the Potency entry was “inactive”.

For the compound `CC(O)C(=O)O` (stereo not given), the Potency result is “inactive”.

In the case of `O=C1CN(/N=C/c2ccc([N+](=O)[O-])o2)C(=O)N1`, the Potency result is “inactive”.

As for `Cc1ccc(O)cc1`, the Potency result is “inactive”.

`NC(=O)c1ccccc1O`: the Potency entry is “inactive”.

On to `Cn1cc[nH]c1=S`, for which the Potency entry was “inactive”.

As to `O=S(=O)(O)c1ccc2cc(O)ccc2c1`, the Potency result was “inactive”.

In the case of `Cc1cc(=O)[nH]c(=S)[nH]1`, the Potency entry was “inactive”.

For the compound `c1ccc2[nH]ccc2c1`, the Potency is 21.5 µM (active) and inactive.

Consider `Cc1cc(=O)n(-c2ccccc2)n1C`, for which the Potency entry was “inactive”.

For `Cc1cn([C@H]2C[C@H](N=[N+]=[N-])[C@@H](CO)O2)c(=O)[nH]c1=O`, the Potency entry was “inactive”.

For `O=C(O)c1cccnc1`, the Potency result was “inactive”.

Consider `O=C1NC(=O)c2ccccc21`, for which the Potency entry is “inactive”.

For `CC(C)[C@@H]1CC[C@@H](C)C[C@H]1O`, the Potency entry was “inactive”.

`Cc1ccc(S(=O)(=O)NC(=O)NN2CCCCCC2)cc1`: the Potency entry was “inactive”.

For the compound `Nc1ccc(S(=O)(=O)Nc2nccs2)cc1`, the Potency result is “inactive and 38.9 µM (active)”.
